Source: PubChem
A selection: hits, their analogues and other compounds. The true share with any hit is near 4.7%.
D1 ag = activates the human D1 dopamine receptor | P21728 | HEK293 T-REx D1 cells, calcium flux, agonist mode | activation, % at 2 µM | 360,000 tested, 1% active
Target sequence (P21728 whole entry, looked up): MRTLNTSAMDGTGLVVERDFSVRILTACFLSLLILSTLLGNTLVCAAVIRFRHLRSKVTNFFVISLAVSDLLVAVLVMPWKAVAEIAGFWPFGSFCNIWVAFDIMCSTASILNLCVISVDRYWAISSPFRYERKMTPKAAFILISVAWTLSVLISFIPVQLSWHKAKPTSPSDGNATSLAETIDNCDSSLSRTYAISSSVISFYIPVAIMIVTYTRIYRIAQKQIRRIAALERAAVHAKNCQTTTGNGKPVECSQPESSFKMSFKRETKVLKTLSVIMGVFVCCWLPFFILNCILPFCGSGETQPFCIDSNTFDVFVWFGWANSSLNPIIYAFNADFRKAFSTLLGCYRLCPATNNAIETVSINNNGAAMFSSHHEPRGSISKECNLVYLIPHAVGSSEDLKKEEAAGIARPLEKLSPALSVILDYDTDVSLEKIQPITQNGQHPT
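Agonism was scored from calcium flux recorded over 180 s (1 read/s) after pintool compound addition, following a 10-cycle baseline. Cells were inducible force-coupled HEK293 TREx D1, plated overnight at 30 C and loaded with no-wash calcium dye.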
TRHR PAM = allosterically enhances the human TRH receptor; TRHR cells, fluo-8 calcium fluorescence, EC20 TRH enhancement; 360,000 tested, 0.66% active; enhancement, % at 2 µM; in the data active means enhancement above about 30%
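Enhancer read-out: after compound pinning and an initial kinetic agonist-mode read, an EC20 of TRH (10 nM final) was injected and fluo-8 calcium signal (Ex 480/Em 530) followed at 1 s/cycle for 100 cycles in TRHR-expressing cells.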
D1 antagonist = antagonists of human D1 dopamine receptor; HEK293 TREx D1 cells, calcium flux, dopamine EC80; stronger effect = lower value; 360,000 tested, 3.2% active; activity change, negative = inhibition, % at 10 µM; in the data active means activity change below about -30%
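Tetracycline-induced HEK293 Trex D1 cells, force-coupled to calcium, dye-loaded; compounds added and read 180 s, then EC80 dopamine added and calcium flux tracked kinetically another 180 s.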
TRHR agonist = agonists of human TRH receptor. P34981. TRHR cells, calcium flux fluo-8, FDSS agonist mode. activation, % at 2 µM. 360,000 tested, 0.18% active. AID 493084
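Read-out: compound-evoked intracellular calcium rise in TRHR cells, fluo-8 dye, kinetic FDSS fluorescence at 1 s/cycle following a 10-cycle baseline. Cells cultured overnight before dye loading (30 min–1.5 h, RT).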
D1 PAM = potentiators of human D1 dopamine receptor | P21728 | HEK293 TREx D1 cells, calcium flux, dopamine EC20 potentiation | potentiation, % at 10 µM | 360,000 tested, 0.036% active | AID 504651; in the data active means potentiation above about 30%
Numbers stand for hits; n = inactive; x = not tested or not shown; ! = not confirmed by another sample. Unless noted, no stated cut-off is given here; in the data, active means activation above about 30%; inactive means the rest.

SMILES	D1 ag	TRHR PAM	D1 antagonist	TRHR agonist	D1 PAM
Cc1ccc(-n2c(/C=C/c3cc(Br)cs3)nc3ccccc3c2=O)cc1C	n	n	n	n	n
CCOc1ccc(CN(CCc2ccc3c(c2)OCO3)Cc2ccc(OC)c(Br)c2)cc1	n	n	n	n	n
O=C(c1cc(F)ccc1F)C1CCCN(Cc2cc(Cl)ccc2O)C1 (stereo not given)	n	34	n	n	n
COC(=O)C1=C(c2ccccc2OCc2ccccc2)C[C@@H]2CC[C@H]1N2C(=O)NCCc1ccc(F)cc1	n	n	-39	n	n
COc1ccc(CNCCc2cccc(F)c2)c2ccccc12	37	n	n	n	n
Cc1cccc(-n2c(O)c(/C=C3/C(c4ccccc4)=Nc4ccccc43)c(=O)[nH]c2=O)c1	n	n	n	n	n
COc1ccc(O)c(CN2CCCC(C(=O)c3sccc3C)C2)c1 (stereo not given)	n	n	n	n	n
CN1C(=O)C(=Cc2sc(=O)n(-c3ccccc3)c2N2CCCCC2)C(=O)N(C)C1=O	67	n	n	n	n
COc1ccc(CNCCc2ccc(Cl)cc2)c(OC)c1OC	n	n	-70	n	n
COC(=O)C1=C(c2ccc(F)cc2F)C[C@@H]2CC[C@H]1N2C(=O)N1CCC(O)(c2ccc(Cl)cc2)CC1	n	n	-46	n	n
Cc1nc2ccc(Cl)cc2c(=O)n1-c1ccccc1Cl	n	n	n	n	n
COC(=O)C1=C(c2ccc(F)cc2OCc2ccccc2)C[C@@H]2CC[C@H]1N2C(=O)NCc1ccccc1	n	n	n	n	n
O=C(Nc1ccc2c(c1)OCO2)c1cccn(Cc2cccc([N+](=O)[O-])c2)c1=O	n	n	x	n	n
Cn1cc(C(=O)N2CCCCC2)c2ccccc21	n	n	-30	n	n
O=C(COc1ccccc1)c1cn(Cc2ccccc2)c2ccccc12	30	n	n	n	n
CCCCCC[N+](=O)[O-]	n	n	x	n	n
Cc1cc(OCc2ccc([N+](=O)[O-])cc2)c2c3c(c(=O)oc2c1)CCCC3	n	n	-30	n	n
CC1(C)OC(c2ccccc2)=C/C(=C/C=C2C(=O)NC(=S)NC2=O)O1	n	n	n	n	n
O=C(Cn1nc(-c2ccc(Cl)cc2)ccc1=O)N1CCC2(CC1)OCCO2	n	n	-35	n	n
O=c1[nH]c(=S)[nH]c(O)c1N=Nc1cc(S(=O)(=O)Nc2ccc(Cl)cc2)ccc1Cl	n	n	n	n	n
O=C(Nc1ccc2c(c1)OCCO2)c1cccn(Cc2cccc([N+](=O)[O-])c2)c1=O	n	n	x	n	n
COc1ccc(NC(=O)c2cccn(Cc3ccc(Cl)cc3)c2=O)c(OC)c1	n	n	-40	n	n
CN1C(=O)COc2c(C(=O)NC3CN4CCC3CC4)cc(Cl)cc21 (stereo not given)	n	n	n	n	n
COC(=O)C1=C(c2c(C)noc2C)C[C@@H]2CC[C@H]1N2C(=O)NC1CC1	n	n	n	n	n
COc1cccc(C(=O)C2CCCN(Cc3ccc4nonc4c3)C2)c1 (stereo not given)	n	n	n	n	n
SMILES	D1 ag	TRHR PAM	D1 antagonist	TRHR agonist	D1 PAM
Cc1ccc(-c2nc3ccccc3c(=O)n2-c2ccc(O)cc2)cc1	n	n	n	n	n
Cc1ccc(OCC(=O)N2CCN(Cc3ccc4c(c3)OCO4)CC2)cc1C	n	n	n	n	n
CCCC12CN3CC(C)(CN(C1)C3c1ccccn1)C2=O (stereo not given)	n	n	n	n	n
COc1ccc(-n2c(/C=C\c3ccccc3F)nc3ccccc3c2=O)c(OC)c1	n	n	n	n	n
CN1C(=O)C(=Cc2ccc(N3CCCCCC3)o2)C(=O)N(C)C1=S	n	n	n	n	n
COC(=O)C1=C(c2ccc(C(C)=O)cc2)C[C@@H]2CC[C@H]1N2C	n	n	n	n	n
CCCN1CCC[C@@H](c2cccc(O)c2)C1	n	n	-54	n	n
CCOc1ccc(CN(CCc2ccc3c(c2)OCO3)Cc2cccc(Br)c2)cc1	n	n	n	n	n
O=C(COc1ccc2ccccc2c1)N1CCN(C2CCN(Cc3ccccc3)CC2)CC1	n	n	-46	n	n
CCc1ccc(CNCCc2ccc(F)cc2)cc1	62	n	n	n	n
CCN(CC)c1ccc(N=Cc2c(O)n(-c3ccc(OC)cc3)c(=O)[nH]c2=O)cc1	n	n	n	n	n
CC(c1ccccc1)[n+]1ccccc1 (stereo not given)	n	n	n	n	n
Cc1nnc(NC(=O)c2cccn(Cc3cccc(Cl)c3)c2=O)s1	n	n	n	n	n
CCN(CC)c1ccc(CNCCc2ccc(F)cc2)cc1	64	n	n	n	n
CCOc1ccccc1CN1C2CCC1CC(c1ccc(C)cc1)C2 (stereo not given)	n	n	-41	n	n
N#Cc1ccccc1NC(=O)c1cccn(Cc2ccccc2)c1=O	n	n	x	n	n
COC(=O)C1=C(c2ccc(-c3ccccc3)c(F)c2)C[C@@H]2CC[C@H]1N2C(=O)NCCO	n	n	-40	n	n
CCc1ccccc1N1C(=O)/C(=C/c2ccc(N3CCN(C)CC3)o2)C(=O)NC1=S	71	n	n	n	n
N#CC(C#N)=Cc1ccc(N2CCCC2)cc1	37	n	n	n	n
Cc1cc2c(C(C)C)c(O)c(O)c(C=O)c2c(O)c1-c1c(C)cc2c(C(C)C)c(O)c(O)c(C=O)c2c1O	34!	n	n	n	n
COC(=O)C1=C(c2ccc(Cl)c(C(F)(F)F)c2)C[C@@H]2CC[C@H]1N2C(=O)N1CCCC1	n	n	-42	n	n
O=C(c1ccc2c(c1)OCO2)C1CCCN(Cc2ccc(F)c(F)c2)C1 (stereo not given)	n	n	-34	n	n
COc1ccc(-c2nc(CN3C(=O)CN=C(c4ccccc4)c4ccccc43)c(C)o2)cc1	n	n	n	n	n
Fc1ccc(CCNCc2ccc(Cl)c(Cl)c2)cc1	n	n	n	n	n
C(CCc1nn[nH]n1)CCc1nn[nH]n1	n	n	-37	n	n
SMILES	D1 ag	TRHR PAM	D1 antagonist	TRHR agonist	D1 PAM
O=C(O)Cn1cc(/C=C2\C(=O)NC(=O)N(c3ccc(Br)cc3)C2=O)c2ccccc21	n	n	-31	n	n
CC1=NN(c2ccccc2)C(=O)C1/C=C1/C(=O)NC(=O)N(c2cc(C)cc(C)c2)C1=O (stereo not given)	n	n	-37	n	n
Cc1c2ccncc2c(C)c2c1[nH]c1ccccc12	33	n	n	n	n
CCc1ccc(OCC(=O)N2CCN(CCc3ccccn3)CC2)cc1	n	n	n	n	n
COC(=O)C1=C(c2ccc(C(C)=O)cc2)C[C@@H]2CC[C@H]1N2C(=O)NC(C)C	n	n	-91	n	n
O=C1NC(=O)N(c2ccc3c(c2)OCO3)C(=O)/C1=C\c1ccc(N2CCCCC2)o1	50	n	n	n	n
Cc1cc(C)cc(-n2c(/C=C/c3cccc(F)c3)nc3ccccc3c2=O)c1	n	n	n	n	n
CCCCCCCCCCCCCCCC[N+](C)(C)C	31	n	n	n	n
CC(C)NC(C)C(=O)c1ccc2ccccc2c1 (stereo not given)	n	37	-34	n	n
